Bioassay records: PubChem BioAssay, National Center for Advancing Translational Sciences (NCATS)
Only some compounds are listed: those with a hit (about 9% of all), similar ones and a draw of the others.
PLK1 PBD block: qHTS for Inhibitors of PLK1-PDB (polo-like kinase 1 - polo-box domain): Primary Screen | Serine/threonine-protein kinase PLK1 (Homo sapiens), P53350 | Plk1 PBD binding of FITC phosphopeptide, fluorescence polarization | Potency, µM, hits mostly inhibitors | 2.8% of 360,000 active | AID 720504, 2013; further: series mostly up to about 57 µM; nearly all actives have a fitted effect of over 65% in size
BAZ2B block: qHTS Assay for Inhibitors of BAZ2B; 4.4% of 360,000 active; AlphaScreen BAZ2B-H3K14Ac peptide displacement; Bromodomain adjacent to zinc finger domain protein 2B (Homo sapiens), Q9UIF8; Potency, µM (top dose mostly 114 µM), most hits filed as inhibitors; further: nearly all actives have a fitted effect of over 60% in size
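AlphaScreen luminescence quantifies BAZ2B engagement of H3K14Ac peptide; the protein and biotinylated peptide are both at 50 nM final, buffer PBS pH 7.4 with 0.01% Tween-20, all steps at room temperature.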
JMJD2A Tudor inh: qHTS Assay for Inhibitors of JMJD2A-Tudor Domain; Potency, µM (titrated, usually from 114 µM), usual class: inhibitors; AID 504339, 2011; 4.4% of 390,000 active; Lysine-specific demethylase 4A (Homo sapiens), O75164; AlphaScreen JMJD2A-Tudor / H3K4me3 peptide binding; further: nearly all actives have a fitted effect of over 50% in size
ALOX12 inh: Primary qHTS assay for inhibitors of human arachidonate 12S-lipoxygenase (ALOX12): Round 2; Potency, µM (highest dose often 108 µM), actives largely listed as inhibitors; 1.1% of 580,000 active; purified 12hLO, xylenol orange hydroperoxide absorbance; Polyunsaturated fatty acid lipoxygenase ALOX12 (Homo sapiens), P18054
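Purified human 12hLO at 150 nM in 25 mM Hepes, 0.01% Triton X-100, pH 7.0, preincubated 15 min at room temperature with compound. Reaction started with 40 uM arachidonic acid, 30 min at room temperature. Hydroperoxide measured by Fe-xylenol orange, 573/405 nm absorbance ratio.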
G9a inh: qHTS Assay for Inhibitors of Histone Lysine Methyltransferase G9a | AID 504332, 2011 | G9a H3K9 monomethylation, AlphaScreen, 2 h | Potency, µM (top dose mostly 102 µM), usual class: inhibitors | Histone-lysine N-methyltransferase EHMT2 (Homo sapiens), Q96KQ7 | 8.8% of 350,000 active; further: nearly all actives have a fitted effect of over 75% in size
Target sequence (Q96KQ7 913-1193 limits assumed): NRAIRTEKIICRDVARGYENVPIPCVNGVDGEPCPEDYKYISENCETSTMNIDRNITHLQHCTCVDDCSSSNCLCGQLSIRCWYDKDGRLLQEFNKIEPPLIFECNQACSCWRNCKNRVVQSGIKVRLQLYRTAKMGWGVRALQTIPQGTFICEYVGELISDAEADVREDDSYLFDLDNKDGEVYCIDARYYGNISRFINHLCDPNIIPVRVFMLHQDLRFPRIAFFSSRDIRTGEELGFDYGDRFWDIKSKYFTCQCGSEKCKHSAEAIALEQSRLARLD
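Step 1: enzyme (final 20 nM) with compound, 15 min RT. Step 2: substrate peptide 500 nM and SAM 20 uM, 2 h RT. Step 3: anti-H3K9me1 antibody and AlphaScreen beads, 10 min, then plate read.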
HP1b chromo inh: HTS for Inhibitors of HP1-beta Chromodomain Interactions with Methylated Histone Tails; Chromobox protein homolog 1 (Homo sapiens), P83916; AlphaScreen HP1-beta / biotin-H3K9me3 peptide binding; Potency, µM (titrated, usually from 114 µM), most hits filed as inhibitors; 0.56% of 390,000 active; AID 540317, 2011; further: nearly all actives have a fitted effect of over 70% in size
Target sequence (P83916 whole entry, looked up): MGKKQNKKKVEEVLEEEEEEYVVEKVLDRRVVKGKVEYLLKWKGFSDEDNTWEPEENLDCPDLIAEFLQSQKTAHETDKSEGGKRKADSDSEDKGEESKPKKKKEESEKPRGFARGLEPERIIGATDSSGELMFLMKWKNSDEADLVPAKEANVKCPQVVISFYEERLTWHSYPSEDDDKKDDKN
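AlphaScreen: HP1-beta (50 nM) preformed 30 min with biotin-H3(1-18)K9me3 peptide (50 nM) in PBS pH 7.4, 0.01% Tween-20. Compound added for 30 min at RT, then streptavidin donor/nickel chelate acceptor beads (10 ug/mL) for 30 min.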
Of the large screens only hits and unclear results are named; the others gave an inactive call. The call rests on the fitted dose curve; in most records, active means well fitted curve in the direction sought with a large enough effect; inconclusive means small, poorly fitted or top-dose-only effect, or another doubt; inactive means no such curve, though single readings can be large; an effect the other way counts as inactive or inconclusive.

CN(N)C(=S)Nc1ccc(Cl)cc1	ALOX12 inh inconclusive, G9a inh 16µM
COC(=O)c1ccc2c(=O)[nH]c(CCl)nc2c1	none (no result: BAZ2B block)
COc1cccc(-n2nc(C(N)=O)c(O)cc2=O)c1	ALOX12 inh inconclusive
CC(=O)c1cccc(NC(=O)/C(=C\c2ccco2)NC(=O)c2ccco2)c1	ALOX12 inh inconclusive
ClCC1=Nc2cccc3cccc(c23)N1	BAZ2B block 79µM, G9a inh inconclusive (no result: PLK1 PBD block, JMJD2A Tudor inh, ALOX12 inh, HP1b chromo inh)
CCCCC(=O)Nc1nnc(CCOC)s1	none (no result: G9a inh)
Cc1ccc(N(CC(=O)N=Nc2c(O)[nH]c3ccccc23)S(C)(=O)=O)c(C)c1	PLK1 PBD block inconclusive, JMJD2A Tudor inh inconclusive
Cn1c(=S)c2[nH]c(SCc3cccnc3)nc2n(C)c1=O	JMJD2A Tudor inh 8.9µM, ALOX12 inh 3.2µM (no result: BAZ2B block, G9a inh)
Cc1ccc2occ(-c3nn[nH]n3)c(=O)c2c1	PLK1 PBD block inconclusive, BAZ2B block 50µM, JMJD2A Tudor inh 28µM, ALOX12 inh inconclusive, G9a inh inconclusive
O=C(N/N=C/c1ccc2c(c1)OCO2)c1cc(-c2ccc(F)cc2)nc2ccccc12	none
O=C(C1COc2ccccc2O1)N1CCc2ccccc21 (stereo not given)	PLK1 PBD block inconclusive, BAZ2B block 45µM, JMJD2A Tudor inh 79µM, ALOX12 inh inconclusive, G9a inh 50µM, HP1b chromo inh inconclusive
CC1CCCC(N2CCN(C(=O)c3ccccc3F)CC2)C1 (stereo not given)	none
Cc1ccc(C)c(NC(=O)C2CC3CCC2C3)c1 (stereo not given)	none (no result: G9a inh)
COc1cc(CNc2ccc3[nH]c(=O)[nH]c3c2)ccc1OCc1ccc(Cl)cc1	ALOX12 inh inconclusive (no result: G9a inh)
CC(C)CCNC(=O)c1cccc(C(=O)NCCC(C)C)c1	PLK1 PBD block 24µM
O=C(Cc1ccc2c(c1)CCCC2)Nc1ccc2ccccc2c1	PLK1 PBD block inconclusive, G9a inh 7.1µM, HP1b chromo inh inconclusive
Cc1ccc(NC(=O)Cn2c(=O)ccn(Cc3ccccc3)c2=O)cc1S(=O)(=O)N1CCOCC1	none (no result: BAZ2B block, G9a inh)
CCCCOC1(c2ccccc2)NC(=S)NN=C1c1ccccc1 (stereo not given)	G9a inh 44.7µM (no result: PLK1 PBD block, JMJD2A Tudor inh, ALOX12 inh, HP1b chromo inh)
COc1ccc2[nH]cc(CCNC(=O)c3ccc(F)cc3F)c2c1	none (no result: PLK1 PBD block, BAZ2B block, JMJD2A Tudor inh, G9a inh, HP1b chromo inh)
Cc1ccc(S(=O)(=O)Nc2cc3c(C(=O)O)c(C)oc3c3ccccc23)c(C)c1	PLK1 PBD block inconclusive, BAZ2B block 50.1µM, JMJD2A Tudor inh inconclusive, ALOX12 inh inconclusive, G9a inh 50.1µM, HP1b chromo inh inconclusive
COc1ccc(-n2cc(-c3ccc(Br)cc3)[nH]c2=S)cc1	BAZ2B block inconclusive
COc1ccc(-c2csc(NC(=O)Cc3ccccc3F)n2)cc1OC	BAZ2B block 40µM, JMJD2A Tudor inh inconclusive, G9a inh inconclusive
Cc1c(Cl)cccc1NC(=O)NCc1ccc(F)cc1	G9a inh 50µM
COc1ccccc1C(=O)NNC(=O)C(=O)NC(C)(C)C	BAZ2B block 89µM
COc1cc(C=CC(=O)c2ccccc2)cc(OC)c1OC	none (no result: BAZ2B block, JMJD2A Tudor inh, G9a inh, HP1b chromo inh)
S=c1[nH]nc(C2CCCCC2)n1/N=C/c1ccncc1	JMJD2A Tudor inh 5µM, G9a inh inconclusive
C/C=C\C=C/C(=O)Nc1cccc(C2=NOC3(C2)C[C@@H](C(N)=O)N(C(=O)COc2ccc(Cl)cc2)C3)c1 (stereo not given in full)	PLK1 PBD block inconclusive, BAZ2B block inconclusive, JMJD2A Tudor inh 71µM, ALOX12 inh inconclusive, G9a inh inconclusive, HP1b chromo inh inconclusive
CC(=NNc1nc2ccccc2o1)c1ncccn1	JMJD2A Tudor inh 10µM (no result: BAZ2B block, G9a inh)
CCN1CCSc2ccc(C(=O)NCc3ccccc3Br)cc21	BAZ2B block inconclusive, ALOX12 inh inconclusive
